PubChem BioAssay (NCATS)
Results filed as inconclusive are left out. A call without a number means that no potency is given here. Calls of active or inactive are those of the source. The call rests on the fitted dose curve; in most records, active means well fitted inhibition curve with a large enough effect; inconclusive means small, poorly fitted or top-dose-only effect; inactive means no such curve, though single readings can be large or run the other way. Peptide text beside a SMILES is read from it. * marks the point of attachment. Hexanoyl = CCCCCC(=O)*

Assay: qHTS for Hypoxia signaling pathway (HIF-1) antagonists against the NCATS CANVASS Library (AID 1347374); further: nearly all actives have a fitted effect of over 60% in size
Conditions: HRE-bla ME-180 cells, HIF-1 beta-lactamase reporter, CoCl2; series mostly up to 38.3 µM
Outline: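 HRE-bla ME-180 cells in medium with 0.5% dialyzed FBS received compounds (11-point series) plus CoCl2 (60 uM addition stock) for 17 hrs at 37C. Beta-lactamase activity read with CCF4 (405 nm ex, 460/530 nm em); CellTiter-Glo viability measured in same wells.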
Potency means the concentration at half of the fitted maximal effect.

SMILES	Potency
CC(=O)N[C@H](C)c1nc(/C=C/C=C/C(=O)CC2CC(=O)CC[C@]2(C)O)cs1 (stereo partly drawn)	inactive
CN1C(=O)C(=O)N2C(=C[C@]3(c4c[nH]c5ccccc45)c4ccccc4N[C@H]23)C1=O	inactive
C/C=C1/C2=CCCN3C(=O)O[C@H]([C@H]1O)[C@H]23	inactive
O=C1CC(c2ccc(O)cc2)Oc2ccccc21 (stereo not drawn)	inactive
COc1c(O)cc(O)c2c(=O)cc(-c3ccccc3)oc12	10600 nM (active)
COC1C(C)OC(OCC23C[C@@H]4[C@H](C)CC[C@H]4C4(C=O)CC2C=C(C(C)C)C34C(=O)O)[C@@H](O)[C@H]1O (stereo partly drawn)	inactive
CN1CC[C@@]2([C@@]34CCN(C)[C@@H]3Nc3ccccc34)c3ccccc3N[C@@H]12	inactive
COc1ccc(-c2oc3cc(OC)cc(OC)c3c(=O)c2O)cc1	472 nM (active)
Cc1cc(O)cc2c1C(=O)c1c(O)cc(O)cc1C2=O	inactive
C=C(C)C(=O)O[C@H]1C[C@@]2(C)OC(=CC2=O)/C(C)=C\[C@H]2OC(=O)C(=C)[C@H]12	1670 nM (active)
C=C[C@]1(C)CC[C@@H]([C@H](C)C(=O)CC=C(C)C)O1	inactive
CC[C@@H]1C[C@@]2(CC)OC(=O)[C@@]3(CC)[C@H](CC)[C@@H]1[C@@H]23	inactive
[C-]#[N+][C@@]12C(=O)[C@@H]3[C@@H](O[C@@]4(C(=O)N(C)c5cccc1c54)C3(C)C)C(=O)[C@@]2(C)C=C	2980 nM (active)
COC(=O)c1cccc2oc(-c3cccc4oc(-c5c(C)cccc5O)nc34)nc12	941 nM (active)
C[C@@]12CCC[C@@](C)(C(=O)O)[C@H]1CC[C@@]13C[C@@H](CC[C@H]12)[C@](C)(O)C3	inactive
O=C1OC(CCO)c2cccc(O)c21 (stereo not drawn)	inactive
C=C1C[C@]23C=CC(=O)[C@@](C)(CCCC(C)C(=O)N[C@@H](CO)C(=O)O)[C@@H]2C[C@@H]1CC3 (stereo partly drawn)	inactive

SMILES	Potency
COc1cc2ccc(=O)oc2c(O)c1O[C@@H]1O[C@H](CO)[C@@H](O)[C@H](O)[C@H]1O	inactive
C/C(=C\[C@@H](C)CC/C=C/CC/C=C/C(=O)O)[C@@H](O)[C@H](C)C(=O)CCCC1CC(=O)NC(=O)C1	inactive
CO[C@@H](C[C@@H](C)[C@@H](O)/C=C/C=C/CNC(=O)C(C)(C)[C@H](O)\C(C)=C/C=C\C=C\Cc1cnco1)[C@]1(O)[C@@H](C)C(=O)N(C)[C@@]12COC2=O	inactive
O=C1CC(c2ccc(O)cc2)Oc2cc(O)ccc21 (stereo not drawn)	inactive
C[C@@]12CCC[C@@](C)(C(=O)O)[C@H]1C[C@@H](O)[C@@]13C[C@@H](CC[C@@H]21)[C@](C)(O)C3	inactive
O=Cc1ccc2n1C[C@]1(OC2)O[C@H](CO)[C@@H](O)[C@@H]1O	inactive
C=C[C@@]1(C)CC[C@@H]([C@H](C)C(C)=O)O1	inactive
C/C=C(/CO)C(=O)O[C@@H]1[C@H](O)[C@@H](C(=O)OC)O[C@@H]2C[C@H]3OC(n4cnc5c(N)ncnc54)[C@H](OC)[C@H]3O[C@@]12O (stereo partly drawn)	inactive
C/C=C/[C@H]1[C@H]2C(=O)c3c(O)c(C)c(O)c(C)c3[C@]1(C(=O)O)C(=O)C=C2C	inactive
C[C@@]12C[C@@H](C[C@@H]3C(=O)O[C@@H](c4ccoc4)[C@H](OC(=O)c4ccccc4)[C@@H]31)OC2=O	inactive
C=C1CCC2C(C)(C(=O)O)CCC(CC/C(C)=C/C(=O)NC(CCC(N)=O)C(=O)O)[C@@]2(C)C1 (stereo partly drawn)	inactive
C=C1[C@@]2(C)CC3C4(C)CCC(O)C(C)(C)C4CCC3(C)[C@]1(C(=O)OC)C(=O)C(C)(O)C2=O (stereo partly drawn)	inactive
CC(C)=CCC[C@]1(C)[C@H]2CC(=O)[C@@]3(CO3)[C@@H]1C2	inactive
CCCCCC(=O)N[C@@H](CC(C)C)C(=O)N[C@H](C=O)CCC(=O)O (Hexanoyl-Leu-Glu-aldehyde)	inactive
COc1ccc([C@@H]2c3cc4c(cc3C(=O)C(C)C2C)OCO4)cc1OC (stereo partly drawn)	inactive
CC1(C)CC[C@]2(CO)CC[C@]3(C)C(=CCC4[C@@]5(C)CC[C@H](O)C(C)(C)C5CC[C@]43C)C2C1 (stereo partly drawn)	inactive
